This note sets out measurements from PMC10812921, “Transcriptional Coactivator BOB1 (OBF1, OCA-B) Modulates the Specificity of DNA Recognition by the POU-Domain Factors OCT1 and OCT2 in a Monomeric Configuration”.

Sequence of POU1 (OCT1 POU domain) (P14859 260-458): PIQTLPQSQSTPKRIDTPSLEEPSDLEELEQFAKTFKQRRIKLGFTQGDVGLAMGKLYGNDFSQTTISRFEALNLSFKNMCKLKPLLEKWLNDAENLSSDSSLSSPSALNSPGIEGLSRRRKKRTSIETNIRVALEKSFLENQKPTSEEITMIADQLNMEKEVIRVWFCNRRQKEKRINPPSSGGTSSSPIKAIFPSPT

For the first test, the target named is POU1 (OCT1 POU domain) (human, UniProt P14859 260-458). As to the kind of experiment: EMSA-SELEX-seq; no BOB1; 20 mM Tris-HCl pH 7.6, 140 mM NaCl, 10% glycerol, 0.5 mM EDTA, 0.05% Triton X-100, 0.1 mg/mL BSA, 0.1 mg/mL poly(dI-dC), 5 mM DTT, room temperature, 20 min; high values mean tight binding. The following applies: protein: recombinant; dsDNA, one strand shown. The gist of the method:
(§1)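 Tagged POU-domain proteins were produced in E. coli BL21, purified under denaturing conditions and renatured before use. They were mixed at 30 ng with 300 ng of a PCR-amplified double-stranded random 35-nt library, with or without 28 ng coactivator protein, in 20 μL Tris–HCl pH 7.6 binding buffer, incubating 20 min at RT. Complexes cut from native 6% PAGE were eluted and PCR-amplified over four rounds, then sequenced by Illumina, with binding preference taken as the percentage of sequenced 8-mers matching a motif pattern.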
For ACCATAAC, the binding signal is 0.032 % of ANNNNAAN 8-mers.
As to AGGTGAAT, the binding signal was 0.108 % of ANNNNAAN 8-mers.
As for AAGACAAA, the binding signal was 0.0538 % of ANNNNAAN 8-mers.
Same read-out and setting: in the case of AGGGAAAG it was 0.194 % of ANNNNAAN 8-mers; in that of ATTGCAAA, 0.202 % of ANNNNAAN 8-mers.
Same read-out and setting: in the case of AGGCAAAC it was 0.0866 % of ANNNNAAN 8-mers; in that of AATTGAAT, 0.203 % of ANNNNAAN 8-mers.
As to AGCGGAAG, the binding signal is 0.0202 % of ANNNNAAN 8-mers.
Regarding AGCGTAAT, the binding signal was 0.0591 % of ANNNNAAN 8-mers.
The same measure, in the same setting: for AGTATAAC the value was 0.0278 % of ANNNNAAN 8-mers.
Consider ACCATAAA, for which the binding signal is 0.0625 % of ANNNNAAN 8-mers.
As for ATAGTAAC, the binding signal was 0.0282 % of ANNNNAAN 8-mers.
Turning to ACACTAAT, the binding signal was 0.0568 % of ANNNNAAN 8-mers.
On the same count and under the same terms, in the case of ATCCCAAG it was 0.0172 % of ANNNNAAN 8-mers.
The same measure, in the same setting: in the case of ACTTGAAG it was 0.0198 % of ANNNNAAN 8-mers.
Turning to AATGGAAA, the binding signal is 0.242 % of ANNNNAAN 8-mers.
The same measure, in the same setting: for ATGCCAAA the value was 0.0458 % of ANNNNAAN 8-mers; for ACTTAAAC, 0.0336 % of ANNNNAAN 8-mers; for AGCACAAA, 0.0256 % of ANNNNAAN 8-mers.
In the case of AGTAAAAT, the binding signal was 0.226 % of ANNNNAAN 8-mers.
On to ATGTTAAA, for which the binding signal was 0.212 % of ANNNNAAN 8-mers.
For ATACAAAC, the binding signal is 0.0648 % of ANNNNAAN 8-mers.
The same measure, in the same setting: for ACCAAAAC the value was 0.0168 % of ANNNNAAN 8-mers.
Same read-out and setting: for ATCTCAAC the value was 0.0252 % of ANNNNAAN 8-mers; for AGGCCAAG, 0.0271 % of ANNNNAAN 8-mers.
Consider ATATGAAC, for which the binding signal is 0.0389 % of ANNNNAAN 8-mers.
On the same count and under the same terms, for AGCTGAAC the value was 0.0156 % of ANNNNAAN 8-mers; for AACGTAAT, 0.077 % of ANNNNAAN 8-mers; for ATTGTAAC, 0.0362 % of ANNNNAAN 8-mers.
Take ATACTAAG: the binding signal is 0.045 % of ANNNNAAN 8-mers.
Turning to AAGTCAAT, the binding signal was 0.0667 % of ANNNNAAN 8-mers.
For AGTGTAAC, the binding signal was 0.0217 % of ANNNNAAN 8-mers.
The same measure, in the same setting: in the case of ATGCAAAT it was 5.32 % of ANNNNAAN 8-mers; in that of AGTAGAAT, 0.0717 % of ANNNNAAN 8-mers.
Take AGCCTAAC: the binding signal was 0.0153 % of ANNNNAAN 8-mers.
The same measure, in the same setting: for ACATAAAT the value was 0.23 % of ANNNNAAN 8-mers; for AACAGAAC, 0.0183 % of ANNNNAAN 8-mers.
Same read-out and setting: in the case of AGCGGAAA it was 0.0378 % of ANNNNAAN 8-mers; in that of ATATGAAT, 0.243 % of ANNNNAAN 8-mers.

For a further test, the target named is T1, POU2 (OCT2 POU domain) (human, UniProt P09086 175-386).
T1 sequence: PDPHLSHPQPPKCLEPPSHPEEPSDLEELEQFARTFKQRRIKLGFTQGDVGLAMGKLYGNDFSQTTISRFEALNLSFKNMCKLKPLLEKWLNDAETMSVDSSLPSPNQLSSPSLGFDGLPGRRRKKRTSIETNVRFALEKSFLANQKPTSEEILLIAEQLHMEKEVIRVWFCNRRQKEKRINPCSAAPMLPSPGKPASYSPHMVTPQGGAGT
The test is described as above. As to conditions: protein: recombinant; dsDNA, one strand shown. The gist of the method:
as §1
In the case of ACCATAAC, the binding signal was 0.0213 % of ANNNNAAN 8-mers.
The same measure, in the same setting: in the case of AGGTGAAT it was 0.119 % of ANNNNAAN 8-mers; in that of AAGACAAA, 0.0472 % of ANNNNAAN 8-mers; in that of AGGGAAAG, 0.136 % of ANNNNAAN 8-mers.
On to ATTGCAAA, for which the binding signal was 0.167 % of ANNNNAAN 8-mers.
For the sequence AGGCAAAC, the binding signal was 0.0512 % of ANNNNAAN 8-mers.
Still for that read-out and setting: in the case of AATTGAAT it was 0.238 % of ANNNNAAN 8-mers.
Same read-out and setting: for AGCGGAAG the value was 0.0196 % of ANNNNAAN 8-mers; for AGCGTAAT, 0.0748 % of ANNNNAAN 8-mers.
The same measure, in the same setting: for AGTATAAC the value was 0.0328 % of ANNNNAAN 8-mers; for ACCATAAA, 0.0662 % of ANNNNAAN 8-mers.
Take ATAGTAAC: the binding signal is 0.0414 % of ANNNNAAN 8-mers.
Same read-out and setting: in the case of ACACTAAT it was 0.0811 % of ANNNNAAN 8-mers; in that of ATCCCAAG, 0.0167 % of ANNNNAAN 8-mers.
On to ACTTGAAG, for which the binding signal is 0.0236 % of ANNNNAAN 8-mers.
Regarding AATGGAAA, the binding signal was 0.155 % of ANNNNAAN 8-mers.
For the sequence ATGCCAAA, the binding signal was 0.0501 % of ANNNNAAN 8-mers.
For the sequence ACTTAAAC, the binding signal was 0.046 % of ANNNNAAN 8-mers.
AGCACAAA: the binding signal was 0.0242 % of ANNNNAAN 8-mers.
On the same count and under the same terms, for AGTAAAAT the value was 0.179 % of ANNNNAAN 8-mers.
As for ATGTTAAA, the binding signal is 0.216 % of ANNNNAAN 8-mers.
On the same count and under the same terms, for ATACAAAC the value was 0.0512 % of ANNNNAAN 8-mers; for ACCAAAAC, 0.0242 % of ANNNNAAN 8-mers.
As to ATCTCAAC, the binding signal was 0.027 % of ANNNNAAN 8-mers.
Take AGGCCAAG: the binding signal is 0.0334 % of ANNNNAAN 8-mers.
On the same count and under the same terms, for ATATGAAC the value was 0.0495 % of ANNNNAAN 8-mers.
On the same count and under the same terms, in the case of AGCTGAAC it was 0.0196 % of ANNNNAAN 8-mers.
On the same count and under the same terms, for AACGTAAT the value was 0.0823 % of ANNNNAAN 8-mers.
On to ATTGTAAC, for which the binding signal is 0.0374 % of ANNNNAAN 8-mers.
The same measure, in the same setting: for ATACTAAG the value was 0.0518 % of ANNNNAAN 8-mers.
On the same count and under the same terms, for AAGTCAAT the value was 0.0731 % of ANNNNAAN 8-mers; for AGTGTAAC, 0.015 % of ANNNNAAN 8-mers.
With ATGCAAAT, the binding signal was 5.41 % of ANNNNAAN 8-mers.
Same read-out and setting: for AGTAGAAT the value was 0.0892 % of ANNNNAAN 8-mers; for AGCCTAAC, 0.0144 % of ANNNNAAN 8-mers.
For the sequence ACATAAAT, the binding signal was 0.251 % of ANNNNAAN 8-mers.
On the same count and under the same terms, in the case of AACAGAAC it was 0.0242 % of ANNNNAAN 8-mers.
Consider AGCGGAAA, for which the binding signal is 0.0472 % of ANNNNAAN 8-mers.
For ATATGAAT, the binding signal was 0.316 % of ANNNNAAN 8-mers.

In another test the target is POU1 (OCT1 POU domain);BOB1 (OBF1, OCA-B) (human;human, UniProt P14859;Q16633 260-458;1-256, |). In words: EMSA-SELEX-seq; with BOB1 (ternary complex band); 20 mM Tris-HCl pH 7.6, 140 mM NaCl, 10% glycerol, 0.5 mM EDTA, 0.05% Triton X-100, 0.1 mg/mL BSA, 0.1 mg/mL poly(dI-dC), 5 mM DTT, room temperature, 20 min; high values mean tight binding. As to conditions: protein: recombinant;recombinant; copies: 1;1; dsDNA, one strand shown. A digest of the protocol:
as §1
On to ACCATAAC, for which the binding signal was 0.014 % of ANNNNAAN 8-mers.
As for AGGTGAAT, the binding signal was 0.071 % of ANNNNAAN 8-mers.
In the case of AAGACAAA, the binding signal is 0.0706 % of ANNNNAAN 8-mers.
Still for that read-out and setting: for AGGGAAAG the value was 0.222 % of ANNNNAAN 8-mers; for ATTGCAAA, 0.322 % of ANNNNAAN 8-mers; for AGGCAAAC, 0.157 % of ANNNNAAN 8-mers.
AATTGAAT: the binding signal was 0.127 % of ANNNNAAN 8-mers.
Regarding AGCGGAAG, the binding signal is 0.0215 % of ANNNNAAN 8-mers.
Regarding AGCGTAAT, the binding signal was 0.0382 % of ANNNNAAN 8-mers.
The same measure, in the same setting: in the case of AGTATAAC it was 0.0226 % of ANNNNAAN 8-mers; in that of ACCATAAA, 0.0304 % of ANNNNAAN 8-mers; in that of ATAGTAAC, 0.023 % of ANNNNAAN 8-mers.
Turning to ACACTAAT, the binding signal was 0.0316 % of ANNNNAAN 8-mers.
Still for that read-out and setting: in the case of ATCCCAAG it was 0.0246 % of ANNNNAAN 8-mers.
The same measure, in the same setting: in the case of ACTTGAAG it was 0.0273 % of ANNNNAAN 8-mers; in that of AATGGAAA, 0.268 % of ANNNNAAN 8-mers; in that of ATGCCAAA, 0.0464 % of ANNNNAAN 8-mers.
Still for that read-out and setting: in the case of ACTTAAAC it was 0.0277 % of ANNNNAAN 8-mers; in that of AGCACAAA, 0.0277 % of ANNNNAAN 8-mers.
Turning to AGTAAAAT, the binding signal is 0.236 % of ANNNNAAN 8-mers.
On the same count and under the same terms, for ATGTTAAA the value was 0.0956 % of ANNNNAAN 8-mers; for ATACAAAC, 0.0819 % of ANNNNAAN 8-mers; for ACCAAAAC, 0.032 % of ANNNNAAN 8-mers.
For the sequence ATCTCAAC, the binding signal was 0.0254 % of ANNNNAAN 8-mers.
Still for that read-out and setting: in the case of AGGCCAAG it was 0.0312 % of ANNNNAAN 8-mers; in that of ATATGAAC, 0.03 % of ANNNNAAN 8-mers.
Take AGCTGAAC: the binding signal is 0.0176 % of ANNNNAAN 8-mers.
With AACGTAAT, the binding signal was 0.0546 % of ANNNNAAN 8-mers.
Still for that read-out and setting: in the case of ATTGTAAC it was 0.0336 % of ANNNNAAN 8-mers.
ATACTAAG: the binding signal is 0.0441 % of ANNNNAAN 8-mers.
Still for that read-out and setting: for AAGTCAAT the value was 0.0535 % of ANNNNAAN 8-mers; for AGTGTAAC, 0.0234 % of ANNNNAAN 8-mers.
Consider ATGCAAAT, for which the binding signal was 8.18 % of ANNNNAAN 8-mers.
Regarding AGTAGAAT, the binding signal was 0.0578 % of ANNNNAAN 8-mers.
Consider AGCCTAAC, for which the binding signal was 0.0109 % of ANNNNAAN 8-mers.
Turning to ACATAAAT, the binding signal is 0.117 % of ANNNNAAN 8-mers.
The same measure, in the same setting: in the case of AACAGAAC it was 0.018 % of ANNNNAAN 8-mers; in that of AGCGGAAA, 0.0324 % of ANNNNAAN 8-mers.
With ATATGAAT, the binding signal was 0.122 % of ANNNNAAN 8-mers.
